Measurements published in the supplement of paper PMC6555819.

Experiments:
Assay in all cases: PBM binding z-score (relative to random genomic background probes); higher = stronger binding; sequences stand for … in GC…GCGATTGACAGCGTAGAATGAAGG
[1] = tested on: FXR:RXRa (NR concentration 270 nM, RXRa partner concentration 90 nM)
Method in brief: (§1)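 Binding z-scores take random background probes as their reference. They come from custom Agilent 4×180K protein-binding microarrays incubated 1 h with ligand-free nuclear receptor dimers, with antibodies against each partner (one per run) detecting binding. Scanned fluorescence was regression-normalized.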

[2] = tested on: LXRa:RXRa (NR concentration 270 nM, RXRa partner concentration 90 nM)
Method in brief: as §1

[3] = tested on: LXRa homodimer (NR concentration 270 nM)
Method in brief: as §1

[4] = tested on: LXRb:RXRa (NR concentration 270 nM, RXRa partner concentration 90 nM)
Method in brief: as §1

[5] = tested on: LXRb homodimer (NR concentration 270 nM)
Method in brief: as §1

[6] = tested on: PPARa:RXRa (NR concentration 270 nM, RXRa partner concentration 90 nM)
Method in brief: as §1

[7] = tested on: PPARg:RXRa (NR concentration 180 nM, RXRa partner concentration 90 nM)
Method in brief: as §1

[8] = tested on: PPARg:RXRa 270nM:90nM, anti-RXR (NR concentration 270 nM, RXRa partner concentration 90 nM)
Method in brief: as §1

[9] = tested on: PPARg:RXRa 30nM:10nM, anti-RXR (NR concentration 30 nM, RXRa partner concentration 10 nM)
Method in brief: as §1

[10] = tested on: PPARg:RXRa 90nM:30nM, anti-RXR (NR concentration 90 nM, RXRa partner concentration 30 nM)
Method in brief: as §1

[11] = tested on: PPARg:RXRa DBDmut IVT, anti-RXR (DBD mutation: RXRa K156A/R161A, NR concentration 270 nM, RXRa partner concentration 90 nM)
Method in brief: as §1

[12] = tested on: PPARg:RXRa IVT, anti-PPARg (NR concentration 270 nM, RXRa partner concentration 90 nM)
Method in brief: as §1

[13] = tested on: PPARg DBDmut:RXRa IVT, anti-PPARg (DBD mutation: PPARg1 K132A/R137A, NR concentration 270 nM, RXRa partner concentration 90 nM)
Method in brief: as §1

[14] = tested on: PPARg DBDmut IVT, anti-PPARg (DBD mutation: PPARg1 K132A/R137A, NR concentration 270 nM)
Method in brief: as §1

[15] = tested on: PPARg homodimer (NR concentration 180 nM)
Method in brief: as §1

[16] = tested on: PXR:RXRa (NR concentration 270 nM, RXRa partner concentration 90 nM)
Method in brief: as §1

[17] = tested on: PXR homodimer (NR concentration 270 nM)
Method in brief: as §1

[18] = tested on: RARa:RXR (NR concentration 270 nM, RXRa partner concentration 90 nM)
Method in brief: as §1

[19] = tested on: RARa homodimer (NR concentration 270 nM)
Method in brief: as §1

[20] = tested on: RARb:RXRa (NR concentration 270 nM, RXRa partner concentration 90 nM)
Method in brief: as §1

Sequence | PBM binding z-score [1] | PBM binding z-score [2] | PBM binding z-score [3] | PBM binding z-score [4] | PBM binding z-score [5] | PBM binding z-score [6] | PBM binding z-score [7] | PBM binding z-score [8] | PBM binding z-score [9] | PBM binding z-score [10] | PBM binding z-score [11] | PBM binding z-score [12] | PBM binding z-score [13] | PBM binding z-score [14] | PBM binding z-score [15] | PBM binding z-score [16] | PBM binding z-score [17] | PBM binding z-score [18] | PBM binding z-score [19] | PBM binding z-score [20]
CGTCCAAGGTCAGCAGGTCAGTGATAGCGACGTG | 5.6 | 3.86 | 0.399 | 2.59 | -0.265 | 4.52 | 4.13 | 4.45 | 1.15 | 3.05 | 3.28 | 3.76 | -0.113 | -0.161 | 2.53 | 3.41 | 0.512 | 4.49 | 1.26 | 5.45
CCGAGTAGGATATGGGGCATTCAGGCAACGGTGA | -0.328 | -0.279 | -0.104 | -0.307 | -0.496 | 1.11 | 1.26 | 2.01 | 0.579 | 1.45 | 2.05 | 2.81 | -0.179 | -0.813 | 0.55 | -0.236 | -0.112 | -0.0398 | 0.174 | -0.0937
ATACCAAGGTGATCGTGAGGTCGTTGACACTAAC | 2.81 | 1.92 | 0.798 | 1.38 | -0.392 | 1.59 | 0.583 | 0.586 | 0.0332 | 0.0166 | 0.337 | 1.12 | -0.329 | 0.642 | 1.07 | 3.23 | 1.34 | 2.52 | 0.306 | 1.4
TAGCCTAGGTCAGATCGGGCCAGTATACGCTATA | 1.61 | 1.09 | -0.264 | 0.666 | -0.213 | 1.7 | 0.85 | 0.845 | -0.133 | 0.327 | 0.415 | 1.78 | 0.225 | -0.375 | 0.0641 | 1.01 | -0.518 | 1.42 | -0.937 | 3.02
ATCTCTAGGTAACAAGTTCGGTGAAAGAGAGGAC | 0.656 | 0.804 | 0.56 | 0.383 | 0.814 | 0.973 | 1.13 | 1.67 | 0.766 | 1.35 | 3.31 | 2.96 | 1.06 | 0.893 | 1.01 | 0.677 | 0.713 | 0.675 | 0.59 | 0.969
ACTAGCAGGCCAAGTTTGGGACACTCAAACAAAG | -0.139 | -0.665 | -0.588 | -0.515 | -0.807 | -0.478 | 0.0502 | -0.814 | -0.775 | -0.548 | 0.573 | 0.235 | -0.681 | -1.33 | -0.893 | -0.655 | -0.694 | -0.143 | -0.864 | 0.366
CCGACTGGGGCAAACGTTACCATACTCAGTACGA | -0.264 | -0.168 | -0.00869 | -0.27 | -0.682 | 1.61 | 3.62 | 4.48 | 2.27 | 4.25 | 5.15 | 3.9 | -0.175 | -0.646 | 0.256 | -0.42 | -0.33 | -0.168 | -0.437 | 0.494
ATATGTAGGTTTTCGGGTCATTCAGTTTGCGCAT | 3.26 | 2.94 | 1.41 | 3.14 | 1.57 | 4.19 | 3.95 | 4.14 | 1.9 | 3.5 | 5.6 | 5.42 | 1.9 | 1.31 | 2.39 | 4.14 | 8.75 | 3.74 | 1.72 | 2.17
ATATTTAGGTTAAGGGTCATTCAGGTTGGTTCGC | 5.26 | 4.78 | 3.91 | 4.61 | 3.14 | 6.38 | 11 | 9.52 | 9.42 | 10.5 | 6.47 | 7.1 | 5.34 | 5.2 | 5.4 | 5.69 | 3.67 | 5.96 | 5.28 | 3.68
CCTAGTTGGTCAAGGTCATACACGCTATAGGTAC | 4.77 | 4.27 | 2.86 | 3.52 | 0.89 | 3.97 | 2.79 | 3.21 | 1.22 | 2.74 | 2.28 | 3.11 | 0.777 | 1.26 | 3.11 | 4.21 | 3.04 | 4.33 | 2.79 | 4.04
ACAGACAGGTGATGAAGGTAACTTAGGCTATCAT | -0.131 | -0.0415 | -0.322 | 0.0367 | -0.119 | 0.169 | 0.55 | -0.195 | -0.0102 | -0.0594 | 0.373 | 0.171 | 0.414 | 0.165 | 0.0231 | -0.0368 | -0.316 | 0.217 | 0.132 | 0.163
ACTAGCGGGCCAAGGGTCACTCAAGATTAGTCCG | 1.99 | 2.61 | 0.192 | 2.86 | -0.58 | 4.26 | 7.39 | 7.39 | 6.2 | 8.29 | 0.353 | 3.65 | -0.682 | -0.893 | 0.892 | 3.21 | -0.327 | 4.1 | 0.108 | 3.38
ATCTCTAGGTAACCAAGTTCGGTGAATGCCGAAC | 0.162 | 0.167 | 0.0553 | 0.11 | 0.555 | 0.569 | 0.336 | 0.74 | 0.0695 | 0.909 | 3.09 | 2.93 | 1.06 | 1.09 | 0.509 | 0.501 | 0.469 | 0.415 | 0.268 | 0.571
ATCGAAAGGTCGAGGTAAGTATAGAGAAAGGGAA | 3.98 | 3.46 | 0.361 | 2.66 | 0.336 | 4.29 | 2.72 | 3.32 | 1.2 | 2.24 | 0.0665 | 1.66 | 1.14 | 1.3 | 1.24 | 2.31 | 0.464 | 3.24 | 1.21 | 4.06
